PubChem BioAssay
Results with a measured potency or affinity are listed apart. Records with an inconclusive call do not appear. Calls of active or inactive are those of the source.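 The calls were made as follows, unless noted: active = a dose-response fit showing signal loss, with half-maximal concentration no higher than twice the top tested dose; inconclusive = flat fit between 30% and 70% signal loss, or poor fit; inactive = the rest.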

Tests used:
[1] = Cryptococcus neoformans growth inhibition, dose response, Alamar Blue, cherry-picks (AID 686998;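 active = falling signal with fitted half-maximal potency no higher than twice the top valid tested dose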); conditions: 24 h; series mostly up to 35 µM
[2] = inducers of Cryptococcus neoformans cell lysis, dose response, AK release luminescence, cherry-picks (AID 687000;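 active = fitted dose curve reaches 40% lysis signal rise at or below the highest valid concentration tested for that sample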;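 also: luminescent detection of adenylate kinase leaking from lysed yeast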); conditions: C. neoformans lysis, adenylate kinase release luminescence, 4 h, 100% = twice the neutral-control signal; series mostly up to 15 µM
[3] = HepG2 cell cytotoxicity, dose response, cytotoxicity control, cherry-picks, set 2 (AID 687002); conditions: HepG2 viability, ATP luminescence (CellTiter-Glo), 48 h; series mostly up to 26 µM
[4] = HeLa cell cytotoxicity, dose response, cytotoxicity control, ATP luminescence, cherry-pick samples (AID 687004;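 active = a fitted half-maximal concentration no higher than twice the top valid tested dose, with signal falling as cells die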); conditions: HeLa viability, ATP luminescence (CellTiter-Glo), 48 h; series mostly up to 26 µM

Measured: outcome

Cc1ccc(S(=O)(=O)N[C@H]2CC[C@H](CCNC(=O)C3CCCC3)O[C@@H]2CO)cc1
inactive: all assays above

CCNC(=O)Nc1ccc2c(c1)C(=O)N(C)[C@H]1CC[C@H](CC(=O)Nc3ccccc3F)O[C@@H]1CO2
inactive: [1] | [2] | [3]

CO[C@@H](CN(C)Cc1cc(F)ccc1F)[C@@H](C)CN([C@H](C)CO)S(=O)(=O)c1ccc(F)cc1
inactive: [1] | [2] | [3]

O=C(C[C@@H]1C[C@@H]2c3cc(NC(=O)C4CCC4)ccc3O[C@@H]2[C@H](CO)O1)NCc1cccc(F)c1
inactive: all assays above

COc1cc(CNC(C)(C)C)ccc1OCC(=O)NC(C)(C)C
inactive: all assays above

O=C(O)C[C@@H]1CC[C@@H]2[C@H](COC[C@H](O)CN2S(=O)(=O)c2ccc(F)cc2)O1
inactive: all assays above

COc1ccc(C(=O)NC(=S)Nc2cccc(Cl)c2N2CCOCC2)cc1[N+](=O)[O-]
inactive: [1] | [2] | [3]

O=C(Cc1cccs1)N1CCN(c2ccccc2)CC1
inactive: all assays above

C[C@H](O)C#Cc1ccc([C@H]2[C@H](CO)N3CCCCN(CC4CCOCC4)C[C@@H]23)cc1
inactive: all assays above

CCC(=O)N1[C@H](C(=O)Nc2ccccc2)[C@@H](CO)[C@@H]2Cn3c(ccc(-c4ccncc4)c3=O)[C@@H]21
inactive: all assays above

C[C@@H]1CCCCO[C@@H](CN(C)Cc2ccncc2)[C@@H](C)CN([C@H](C)CO)C(=O)c2cc(NC(=O)c3ccncc3)ccc2O1
inactive: all assays above

O=C(Cc1cccs1)N1CCN(c2cccc(Cl)c2)CC1
inactive: all assays above

CCCCN1CCCCC1C(=O)Nc1c(C)cccc1C (configuration not stated)
inactive: all assays above

COc1ccc(CNC(=O)COc2ccc(OC)cc2)cc1
inactive: all assays above

COCC(=O)N1[C@H](C#N)[C@H](c2ccc(C#Cc3ccccc3F)cc2)[C@H]1CO
inactive: all assays above

COc1ccc(-n2cc(CNCCc3nc(C)cc(C)n3)c(-c3ccccc3Cl)n2)cc1
inactive: all assays above

CC(=O)N1[C@H](CO)[C@H](c2ccc(-c3ccccc3)cc2)[C@H]1CNC(=O)C1CC1
inactive: all assays above

O=C(c1ccco1)N1N=C(c2cccs2)CC1c1ccccc1O (configuration not stated)
inactive: all assays above

COCC#Cc1cnc2c(c1)C(=O)N([C@H](C)CO)C[C@@H](C)[C@@H](CN(C)C(=O)Nc1ccc(OC)cc1)O2
inactive: all assays above

CC(C)NC(=O)Nc1cccc2c1O[C@H](CN(C)C)[C@H](C)CN([C@@H](C)CO)C2=O
inactive: all assays above

CO[C@H]1CC[C@H]2CCOc3c(C#N)cccc3C(=O)N(C)C[C@@H](C)C(=O)N(C)C[C@H]1O2
inactive: all assays above

COc1ccccc1CNC(=O)C[C@@H]1C[C@H]2c3cc(NC(=O)Nc4ccccc4F)ccc3O[C@H]2[C@@H](CO)O1
inactive: all assays above

C[C@@H]1CN([C@@H](C)CO)C(=O)c2cc(C3=CCCCC3)cnc2O[C@H]1CN(C)C(=O)Cc1cccnc1
inactive: all assays above

CCCC(=O)N1CCCC1(C)C(=O)Nc1cc(C)ccc1C (configuration not stated)
inactive: all assays above

O=C(Nc1cccc(F)c1)N[C@H]1CC[C@H](CCNS(=O)(=O)c2cccc(Cl)c2)O[C@@H]1CO
inactive: all assays above

CC(C)NC(=O)N(C)C[C@@H]1OCCCC[C@@H](C)Oc2ccc(NC(=O)c3ccccc3)cc2C(=O)N([C@H](C)CO)C[C@@H]1C
inactive: all assays above

COc1cccc(S(=O)(=O)Nc2ccc3c(c2)[C@H]2C[C@H](CC(=O)NCc4cccc(F)c4)O[C@@H](CO)[C@H]2O3)c1
inactive: all assays above

CO[C@H]1CN(C)C(=O)c2cc(NC(=O)Nc3cccc(F)c3)ccc2OC[C@H](C)N(C)C[C@H]1C
inactive: all assays above

CCCC#Cc1cnc2c(c1)C(=O)N([C@@H](C)CO)C[C@H](C)[C@H](CN(C)C(=O)Nc1cccc(F)c1)O2
inactive: all assays above

CCS(CC)=NS(=O)(=O)c1ccc(NC(C)=O)cc1
inactive: all assays above

O=C([C@H]1[C@H](CO)[C@H]2Cn3c(cccc3=O)[C@H]2N1CCC(F)(F)F)N1CCCCC1
inactive: all assays above

CC(=O)N1CCN(c2ccc(NC(=S)NC(=O)c3ccc(C)c([N+](=O)[O-])c3)cc2)CC1
inactive: all assays above

COc1ccc(NC(=O)Nc2ccc3c(c2)C(=O)N([C@H](C)CO)C[C@@H](C)[C@@H](CN(C)C(=O)CCC(F)(F)F)OCCCC[C@H](C)O3)cc1
inactive: all assays above

CN1C(=O)c2cc(NS(C)(=O)=O)ccc2OC[C@@H]2O[C@@H](CC(=O)O)CC[C@@H]21
inactive: all assays above

O=C(C[C@H]1CC[C@@H]2[C@H](COC[C@@H](O)CN2Cc2cccc(C(F)(F)F)c2)O1)NCc1ccc(Cl)cc1
inactive: all assays above

N#Cc1ccc(-c2ccc3c(c2)[C@@H]2[C@@H](CCN2C(=O)Cc2ccccc2)[C@@H](CO)N3)cc1
inactive: all assays above

C[C@H](CO)N1C[C@H](C)[C@@H](CN(C)S(=O)(=O)c2ccc(Cl)cc2)Oc2c(NS(=O)(=O)c3ccc(F)cc3)cccc2C1=O
inactive: all assays above

C[C@H](CO)N1C[C@H](C)[C@H](CN(C)Cc2ccncc2)Oc2ccc(NC(=O)CCC(F)(F)F)cc2C1=O
inactive: all assays above

O=C(C[C@H]1CC[C@H]2[C@@H](COC[C@@H](O)CN2S(=O)(=O)c2ccc(Oc3ccccc3)cc2)O1)NC1CCC1
inactive: all assays above

CC(C)(C)SCCNC(=O)CN(c1ccccc1)S(=O)(=O)c1ccc(F)cc1
inactive: all assays above

C[C@H](O)C#Cc1cnc2c(c1)C(=O)N([C@@H](C)CO)C[C@@H](C)[C@@H](CN(C)C(=O)Cc1ccncc1)O2
inactive: all assays above

CO[C@H]1CN(C)C(=O)c2ccc(NC(=O)C3CC3)cc2OC[C@@H](C)N(Cc2ccc(F)cc2)C[C@@H]1C
inactive: all assays above

Cc1ccc(NC(=O)C2(C)CCN2C(=O)C2CCCCC2)cc1C (configuration not stated)
inactive: all assays above

O=C1CCC(C(=O)Nc2ccc(Cl)cc2)N1 (configuration not stated)
inactive: all assays above

Cc1cc(C(=O)Nc2ccc3c(c2)C(=O)N(C)[C@@H]2CC[C@@H](CC(=O)N[C@@H](C)c4ccccc4)O[C@@H]2CO3)no1
inactive: all assays above

CC(C)NC(=O)N(C)C[C@@H]1OCCCC[C@H](C)Oc2ccc(NC(=O)c3ccccc3)cc2C(=O)N([C@H](C)CO)C[C@H]1C
inactive: all assays above

C[C@H](CO)N1C[C@H](C)[C@H](CN(C)Cc2cccc(C(F)(F)F)c2)OCc2cnnn2CCCC1=O
inactive: all assays above

CCC(C(=O)Nc1c(C)cc(C)cc1C)N1CCCCCC1 (configuration not stated)
inactive: all assays above

CCCNC(=O)N1[C@@H](CO)[C@@H](c2ccc(-c3ccccc3)cc2)[C@@H]1CNC(C)=O
inactive: all assays above

CC(C)NC(=O)N(C)C[C@H]1OCCCC[C@@H](C)Oc2ccc(NC(=O)c3ccccc3)cc2C(=O)N([C@@H](C)CO)C[C@@H]1C
inactive: all assays above

C[C@H]1CN([C@@H](C)CO)C(=O)c2cccc(NS(=O)(=O)c3cn(C)cn3)c2O[C@@H]1CN(C)CC1CCCCC1
inactive: all assays above

CC1=C(C(=O)OCc2ccccc2)C(c2ccccc2)NC(=O)N1 (configuration not stated)
inactive: all assays above

CN1[C@H](C(=O)N2CCc3ccccc3C2)[C@@H](CO)[C@@H]2Cn3c(ccc(-c4cccnc4)c3=O)[C@@H]21
inactive: all assays above

C/C=C/c1ccc([C@@H]2[C@@H](CNC(=O)c3ccccc3)N(C(C)=O)[C@H]2CO)cc1
inactive: all assays above

CN1C(=O)c2cccc3c(S(=O)(=O)N(C)C)ccc1c23
inactive: all assays above
